Columns and labels:
Test in all cases: DAPPL (digital affinity profiling via proximity ligation, sequencing); 10 mM Tris-HCl pH 7.5, 50 mM NaCl, 1 mM DTT, 4% glycerol, room temperature, 30 min; GST-TFs on glutathione beads, 16-mer random dsDNA library, 0.1% formaldehyde crosslink after washing; high values mean tight binding
FEV = biological target: T1, FEV (Homo sapiens, UniProt Q99581 1-238); conditions: protein: recombinant; tags: N-terminal GST; dsDNA, one strand shown
T1 sequence: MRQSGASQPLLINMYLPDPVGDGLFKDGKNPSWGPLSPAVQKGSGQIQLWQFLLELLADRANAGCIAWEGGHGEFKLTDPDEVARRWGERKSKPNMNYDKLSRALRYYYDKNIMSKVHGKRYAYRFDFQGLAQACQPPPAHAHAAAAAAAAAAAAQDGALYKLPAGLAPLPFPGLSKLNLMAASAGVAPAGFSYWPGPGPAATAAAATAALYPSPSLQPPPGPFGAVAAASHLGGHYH
In short: (§1)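 Human transcription factors were made in yeast as GST fusions, captured on glutathione beads and barcoded with DNA. With a tag-only sample included, the pool was incubated with 200 nmole of a random double-stranded 16-mer DNA library in Tris/NaCl/DTT/glycerol buffer at room temperature for 30 min, then crosslinked with 0.1% formaldehyde after washing, ligated by proximity, amplified and sequenced. For binding signal, each hexamer's read frequency for a factor is divided by its frequency for the tag-only sample.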

ETV5 = ETV5 (Homo sapiens, UniProt P41161 1-510); conditions: protein: recombinant; tags: N-terminal GST; dsDNA, one strand shown
In short: as §1

HSF1 = HSF1 (Homo sapiens, UniProt Q00613 1-529); conditions: protein: recombinant; tags: N-terminal GST; chain copies: 3; dsDNA, one strand shown
In short: as §1

SPIC = biological target: T2, SPIC (Homo sapiens, UniProt Q8N5J4 1-248); conditions: protein: recombinant; tags: N-terminal GST; dsDNA, one strand shown
T2 sequence: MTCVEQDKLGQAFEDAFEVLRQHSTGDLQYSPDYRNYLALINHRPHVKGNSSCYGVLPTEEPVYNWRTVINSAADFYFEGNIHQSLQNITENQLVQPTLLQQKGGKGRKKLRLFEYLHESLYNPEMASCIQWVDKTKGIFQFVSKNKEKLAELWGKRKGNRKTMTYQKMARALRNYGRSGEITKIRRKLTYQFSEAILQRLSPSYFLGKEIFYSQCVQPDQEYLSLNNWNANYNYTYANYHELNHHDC
In short: as §1

ELF4 = ELF4 (Homo sapiens, UniProt Q99607 1-663); conditions: protein: recombinant; tags: N-terminal GST; dsDNA, one strand shown
In short: as §1

ELK4 = biological target: T3, ELK4 (Homo sapiens, UniProt P28324-2 1-405); conditions: protein: recombinant; tags: N-terminal GST; dsDNA, one strand shown
T3 sequence: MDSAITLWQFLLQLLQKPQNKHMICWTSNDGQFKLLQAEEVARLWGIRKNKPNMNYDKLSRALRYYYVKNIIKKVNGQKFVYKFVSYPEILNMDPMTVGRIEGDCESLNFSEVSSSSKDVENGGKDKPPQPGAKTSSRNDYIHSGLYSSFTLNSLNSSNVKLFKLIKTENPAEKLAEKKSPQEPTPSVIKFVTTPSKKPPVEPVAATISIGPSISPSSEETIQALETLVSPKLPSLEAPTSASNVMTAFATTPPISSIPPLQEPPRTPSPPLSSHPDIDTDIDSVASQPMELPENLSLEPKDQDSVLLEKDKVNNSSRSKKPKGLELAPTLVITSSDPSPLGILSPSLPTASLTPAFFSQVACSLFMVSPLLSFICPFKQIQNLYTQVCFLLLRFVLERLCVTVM
In short: as §1

ETV2 = biological target: T4, ETV2 (Homo sapiens, UniProt O00321 1-342); conditions: protein: recombinant; tags: N-terminal GST; dsDNA, one strand shown
T4 sequence: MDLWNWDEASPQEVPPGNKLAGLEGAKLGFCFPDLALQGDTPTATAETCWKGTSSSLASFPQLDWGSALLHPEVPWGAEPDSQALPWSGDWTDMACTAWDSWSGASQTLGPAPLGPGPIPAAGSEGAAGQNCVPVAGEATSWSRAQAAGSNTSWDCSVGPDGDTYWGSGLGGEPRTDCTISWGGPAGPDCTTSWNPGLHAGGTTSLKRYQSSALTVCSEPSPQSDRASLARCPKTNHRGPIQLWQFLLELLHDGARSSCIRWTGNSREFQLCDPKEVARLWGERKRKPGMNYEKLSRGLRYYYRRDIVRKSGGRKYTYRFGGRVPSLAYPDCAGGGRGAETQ
In short: as §1

ELF3 = biological target: T5, ELF3 (Homo sapiens, UniProt P78545 1-371); conditions: protein: recombinant; tags: N-terminal GST; dsDNA, one strand shown
T5 sequence: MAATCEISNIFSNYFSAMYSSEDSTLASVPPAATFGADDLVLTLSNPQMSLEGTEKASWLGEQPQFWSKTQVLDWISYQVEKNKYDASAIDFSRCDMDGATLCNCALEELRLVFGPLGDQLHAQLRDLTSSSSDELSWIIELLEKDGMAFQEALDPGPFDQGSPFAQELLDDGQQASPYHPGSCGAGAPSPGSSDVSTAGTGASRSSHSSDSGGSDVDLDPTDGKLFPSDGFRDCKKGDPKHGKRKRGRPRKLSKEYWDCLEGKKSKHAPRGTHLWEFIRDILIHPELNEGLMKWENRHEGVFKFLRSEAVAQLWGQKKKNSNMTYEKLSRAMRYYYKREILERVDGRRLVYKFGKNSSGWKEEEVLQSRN
In short: as §1

CRX = CRX (Homo sapiens, UniProt O43186 1-299); conditions: protein: recombinant; tags: N-terminal GST; dsDNA, one strand shown
In short: as §1

ETV1 = ETV1 (Homo sapiens, UniProt P50549 1-477); conditions: protein: recombinant; tags: N-terminal GST; dsDNA, one strand shown
In short: as §1

ERF = biological target: T6, ERF (Homo sapiens, UniProt P50548 1-548); conditions: protein: recombinant; tags: N-terminal GST; dsDNA, one strand shown
T6 sequence: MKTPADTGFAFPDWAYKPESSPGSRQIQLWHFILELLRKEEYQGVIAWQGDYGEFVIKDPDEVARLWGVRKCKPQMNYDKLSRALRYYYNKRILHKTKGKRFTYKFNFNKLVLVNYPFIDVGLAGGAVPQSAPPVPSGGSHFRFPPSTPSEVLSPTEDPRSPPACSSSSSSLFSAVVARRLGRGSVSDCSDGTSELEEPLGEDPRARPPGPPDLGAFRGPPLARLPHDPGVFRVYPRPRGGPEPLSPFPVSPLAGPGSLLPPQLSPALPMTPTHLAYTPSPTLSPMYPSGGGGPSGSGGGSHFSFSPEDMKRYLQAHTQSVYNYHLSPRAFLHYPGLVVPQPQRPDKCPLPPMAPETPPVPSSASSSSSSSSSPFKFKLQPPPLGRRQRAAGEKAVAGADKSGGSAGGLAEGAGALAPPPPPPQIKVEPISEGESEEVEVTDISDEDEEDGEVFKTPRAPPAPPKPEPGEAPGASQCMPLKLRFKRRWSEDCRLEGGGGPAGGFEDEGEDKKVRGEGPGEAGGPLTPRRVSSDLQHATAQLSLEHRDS
In short: as §1

ETV3L = biological target: T7, ETV3L (Homo sapiens, UniProt Q6ZN32 1-361); conditions: protein: recombinant; tags: N-terminal GST; dsDNA, one strand shown
T7 sequence: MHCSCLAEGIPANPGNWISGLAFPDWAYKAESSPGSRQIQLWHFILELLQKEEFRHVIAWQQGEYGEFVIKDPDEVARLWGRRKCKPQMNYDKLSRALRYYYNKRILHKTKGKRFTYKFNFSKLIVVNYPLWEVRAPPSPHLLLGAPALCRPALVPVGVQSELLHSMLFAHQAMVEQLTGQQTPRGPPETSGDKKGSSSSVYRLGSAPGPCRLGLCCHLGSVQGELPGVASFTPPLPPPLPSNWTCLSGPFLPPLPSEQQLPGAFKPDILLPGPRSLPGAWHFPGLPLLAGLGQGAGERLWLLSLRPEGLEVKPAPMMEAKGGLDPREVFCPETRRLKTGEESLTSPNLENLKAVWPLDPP
In short: as §1

ETS2 = biological target: T8, ETS2 (Homo sapiens, UniProt P15036 1-469); conditions: protein: recombinant; tags: N-terminal GST; dsDNA, one strand shown
T8 sequence: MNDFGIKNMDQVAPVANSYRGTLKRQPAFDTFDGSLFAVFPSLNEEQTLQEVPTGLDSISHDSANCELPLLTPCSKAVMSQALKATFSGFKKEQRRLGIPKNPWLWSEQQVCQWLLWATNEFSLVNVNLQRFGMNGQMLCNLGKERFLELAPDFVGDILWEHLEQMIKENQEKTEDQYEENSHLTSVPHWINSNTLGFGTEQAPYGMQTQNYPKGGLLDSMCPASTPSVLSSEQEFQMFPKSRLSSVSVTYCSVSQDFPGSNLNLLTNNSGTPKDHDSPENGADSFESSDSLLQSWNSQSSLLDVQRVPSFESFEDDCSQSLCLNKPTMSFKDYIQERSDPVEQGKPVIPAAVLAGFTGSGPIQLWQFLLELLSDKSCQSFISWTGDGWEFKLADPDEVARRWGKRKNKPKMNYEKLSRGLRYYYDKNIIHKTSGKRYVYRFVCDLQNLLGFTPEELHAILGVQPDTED
In short: as §1

SPDEF = biological target: T9, SPDEF (Homo sapiens, UniProt O95238 1-335); conditions: protein: recombinant; tags: N-terminal GST; dsDNA, one strand shown
T9 sequence: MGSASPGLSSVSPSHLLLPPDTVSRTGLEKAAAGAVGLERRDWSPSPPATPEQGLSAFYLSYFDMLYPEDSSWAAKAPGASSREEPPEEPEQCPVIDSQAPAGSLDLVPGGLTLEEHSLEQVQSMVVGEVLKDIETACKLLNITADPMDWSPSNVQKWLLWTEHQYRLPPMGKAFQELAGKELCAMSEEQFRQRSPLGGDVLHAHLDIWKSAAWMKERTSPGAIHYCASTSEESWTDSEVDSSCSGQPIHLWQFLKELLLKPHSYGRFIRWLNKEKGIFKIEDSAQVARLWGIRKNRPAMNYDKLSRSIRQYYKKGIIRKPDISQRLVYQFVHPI
In short: as §1

ETV7 = biological target: T10, ETV7 (Homo sapiens, UniProt Q9Y603 1-341); conditions: protein: recombinant; tags: N-terminal GST; dsDNA, one strand shown
T10 sequence: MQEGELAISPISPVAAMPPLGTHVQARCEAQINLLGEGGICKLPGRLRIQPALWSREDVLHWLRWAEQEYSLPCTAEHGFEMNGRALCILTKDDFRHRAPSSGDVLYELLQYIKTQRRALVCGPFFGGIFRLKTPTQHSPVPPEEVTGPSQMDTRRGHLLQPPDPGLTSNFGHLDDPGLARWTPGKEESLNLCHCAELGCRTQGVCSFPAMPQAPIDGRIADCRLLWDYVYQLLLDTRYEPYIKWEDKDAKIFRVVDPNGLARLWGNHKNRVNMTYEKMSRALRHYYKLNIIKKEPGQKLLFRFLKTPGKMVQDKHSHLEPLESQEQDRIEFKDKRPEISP
In short: as §1

ELF5 = biological target: T11, ELF5 (Homo sapiens, UniProt Q9UKW6-2 1-255); conditions: protein: recombinant; tags: N-terminal GST; dsDNA, one strand shown
T11 sequence: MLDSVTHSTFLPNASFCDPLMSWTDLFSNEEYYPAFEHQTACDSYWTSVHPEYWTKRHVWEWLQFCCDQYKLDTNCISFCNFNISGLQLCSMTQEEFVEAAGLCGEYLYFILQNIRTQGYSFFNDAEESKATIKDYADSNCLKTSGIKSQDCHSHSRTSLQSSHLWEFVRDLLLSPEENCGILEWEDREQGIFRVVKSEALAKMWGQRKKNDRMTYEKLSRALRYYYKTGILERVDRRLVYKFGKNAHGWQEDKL
In short: as §1

ETV3 = biological target: T12, ETV3 (Homo sapiens, UniProt P41162-2 1-143); conditions: protein: recombinant; tags: N-terminal GST; dsDNA, one strand shown
T12 sequence: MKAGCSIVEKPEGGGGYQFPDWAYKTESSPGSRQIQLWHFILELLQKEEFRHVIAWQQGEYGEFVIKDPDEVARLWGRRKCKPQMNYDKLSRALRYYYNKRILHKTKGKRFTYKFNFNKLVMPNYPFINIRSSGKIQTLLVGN
In short: as §1

ETV6 = ETV6 (Homo sapiens, UniProt P41212 1-452); conditions: protein: recombinant; tags: N-terminal GST; dsDNA, one strand shown
In short: as §1

Chain of CRX (O43186 whole entry): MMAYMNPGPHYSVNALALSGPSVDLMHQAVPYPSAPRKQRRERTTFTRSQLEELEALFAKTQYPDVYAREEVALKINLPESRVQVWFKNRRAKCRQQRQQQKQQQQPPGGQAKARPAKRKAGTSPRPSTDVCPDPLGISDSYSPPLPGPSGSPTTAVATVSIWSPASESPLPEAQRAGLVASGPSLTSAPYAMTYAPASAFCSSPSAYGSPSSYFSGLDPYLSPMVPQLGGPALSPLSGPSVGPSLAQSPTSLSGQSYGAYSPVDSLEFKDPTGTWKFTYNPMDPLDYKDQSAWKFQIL
Chain of ETV1 (P50549 whole entry): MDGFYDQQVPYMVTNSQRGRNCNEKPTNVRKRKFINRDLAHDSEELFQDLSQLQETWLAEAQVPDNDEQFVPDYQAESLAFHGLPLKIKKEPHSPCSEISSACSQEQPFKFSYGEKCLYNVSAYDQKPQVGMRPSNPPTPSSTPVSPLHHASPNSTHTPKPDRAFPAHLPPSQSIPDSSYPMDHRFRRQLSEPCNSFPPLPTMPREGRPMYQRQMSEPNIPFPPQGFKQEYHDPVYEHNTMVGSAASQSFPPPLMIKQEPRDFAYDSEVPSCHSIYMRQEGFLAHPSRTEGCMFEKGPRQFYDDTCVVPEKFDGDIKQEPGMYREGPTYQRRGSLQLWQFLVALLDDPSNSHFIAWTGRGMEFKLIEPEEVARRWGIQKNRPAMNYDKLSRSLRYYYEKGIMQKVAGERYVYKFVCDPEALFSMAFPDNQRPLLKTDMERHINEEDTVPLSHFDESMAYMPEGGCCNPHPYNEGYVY
Chain of ETV6 (P41212 whole entry): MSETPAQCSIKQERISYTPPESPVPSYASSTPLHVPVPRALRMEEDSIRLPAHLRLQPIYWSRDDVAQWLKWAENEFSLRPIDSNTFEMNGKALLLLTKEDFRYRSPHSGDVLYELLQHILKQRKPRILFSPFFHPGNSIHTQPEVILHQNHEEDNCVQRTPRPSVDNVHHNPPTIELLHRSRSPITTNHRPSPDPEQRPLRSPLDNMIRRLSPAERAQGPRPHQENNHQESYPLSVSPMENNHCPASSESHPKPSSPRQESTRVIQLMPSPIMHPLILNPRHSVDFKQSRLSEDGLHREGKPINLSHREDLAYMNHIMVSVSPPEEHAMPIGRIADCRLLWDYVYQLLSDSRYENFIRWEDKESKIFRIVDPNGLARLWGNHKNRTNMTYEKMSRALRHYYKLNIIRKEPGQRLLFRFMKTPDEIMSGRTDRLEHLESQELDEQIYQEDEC
Chain of ETV5 (P41161 whole entry): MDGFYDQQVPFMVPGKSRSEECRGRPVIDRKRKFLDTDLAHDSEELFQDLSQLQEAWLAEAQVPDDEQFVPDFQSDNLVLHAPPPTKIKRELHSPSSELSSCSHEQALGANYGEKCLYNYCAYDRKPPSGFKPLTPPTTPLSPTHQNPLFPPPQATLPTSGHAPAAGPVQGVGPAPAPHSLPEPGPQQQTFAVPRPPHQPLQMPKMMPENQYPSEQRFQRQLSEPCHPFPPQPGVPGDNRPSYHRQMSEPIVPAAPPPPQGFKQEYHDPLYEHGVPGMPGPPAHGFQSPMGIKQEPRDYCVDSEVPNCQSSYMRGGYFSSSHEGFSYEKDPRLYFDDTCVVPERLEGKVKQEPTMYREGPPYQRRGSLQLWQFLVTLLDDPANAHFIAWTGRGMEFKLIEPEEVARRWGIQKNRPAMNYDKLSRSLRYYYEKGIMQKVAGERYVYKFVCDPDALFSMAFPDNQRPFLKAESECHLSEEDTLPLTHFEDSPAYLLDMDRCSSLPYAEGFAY
Chain of ELF4 (Q99607 whole entry): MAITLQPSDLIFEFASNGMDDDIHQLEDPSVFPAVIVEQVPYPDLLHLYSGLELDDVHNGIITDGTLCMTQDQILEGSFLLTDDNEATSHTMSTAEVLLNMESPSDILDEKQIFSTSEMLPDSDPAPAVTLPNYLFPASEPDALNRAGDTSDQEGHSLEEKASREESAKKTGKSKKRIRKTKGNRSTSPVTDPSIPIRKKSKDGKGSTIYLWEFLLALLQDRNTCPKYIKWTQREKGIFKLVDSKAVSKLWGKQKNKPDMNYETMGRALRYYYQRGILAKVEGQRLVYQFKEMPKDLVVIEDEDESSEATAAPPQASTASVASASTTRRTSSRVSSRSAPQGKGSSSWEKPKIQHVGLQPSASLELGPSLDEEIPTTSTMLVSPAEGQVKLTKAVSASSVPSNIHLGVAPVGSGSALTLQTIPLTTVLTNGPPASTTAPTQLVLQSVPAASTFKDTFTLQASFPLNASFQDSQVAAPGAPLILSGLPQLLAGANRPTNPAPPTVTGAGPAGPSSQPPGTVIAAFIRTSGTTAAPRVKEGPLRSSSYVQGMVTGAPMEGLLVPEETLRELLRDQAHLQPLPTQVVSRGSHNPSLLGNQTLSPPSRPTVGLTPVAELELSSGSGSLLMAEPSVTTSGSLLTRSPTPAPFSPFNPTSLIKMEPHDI
Chain of HSF1 (Q00613 whole entry): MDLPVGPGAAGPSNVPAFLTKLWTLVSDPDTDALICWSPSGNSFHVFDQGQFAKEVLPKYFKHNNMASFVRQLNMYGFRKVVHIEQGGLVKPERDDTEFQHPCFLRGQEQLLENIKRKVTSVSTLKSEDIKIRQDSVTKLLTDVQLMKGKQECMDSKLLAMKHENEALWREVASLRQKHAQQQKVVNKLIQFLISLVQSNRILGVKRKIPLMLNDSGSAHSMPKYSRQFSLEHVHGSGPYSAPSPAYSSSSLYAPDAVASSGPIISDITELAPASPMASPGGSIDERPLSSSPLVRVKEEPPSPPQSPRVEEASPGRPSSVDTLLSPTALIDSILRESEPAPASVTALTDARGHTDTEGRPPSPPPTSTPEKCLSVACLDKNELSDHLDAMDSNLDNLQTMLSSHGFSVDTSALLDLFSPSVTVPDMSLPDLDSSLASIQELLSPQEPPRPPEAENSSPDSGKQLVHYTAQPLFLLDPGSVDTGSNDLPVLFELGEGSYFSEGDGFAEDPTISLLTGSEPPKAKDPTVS

**Q.** For TTCGAC, which binding signal (FEV) is on record?
**A.** 1.5 fold enrichment (6-mer frequency, TF over GST control)

**Q.** And the binding signal (ETV5)?
**A.** 1.46 fold enrichment (6-mer frequency, TF over GST control)

**Q.** And the binding signal (HSF1)?
**A.** 1.75 fold enrichment (6-mer frequency, TF over GST control)

**Q.** And the binding signal (SPIC)?
**A.** 1.35 fold enrichment (6-mer frequency, TF over GST control)

**Q.** What about the binding signal (ELF4) of the same sequence?
**A.** 1.63 fold enrichment (6-mer frequency, TF over GST control)

**Q.** And the binding signal (ELK4)?
**A.** 1.43 fold enrichment (6-mer frequency, TF over GST control)

**Q.** What about the binding signal (ETV2) of the same sequence?
**A.** 1.35 fold enrichment (6-mer frequency, TF over GST control)

**Q.** What about the binding signal (ELF3) of the same sequence?
**A.** 1.46 fold enrichment (6-mer frequency, TF over GST control)

**Q.** And the binding signal (CRX)?
**A.** 1.44 fold enrichment (6-mer frequency, TF over GST control)

**Q.** And the binding signal (ETV1)?
**A.** 1.44 fold enrichment (6-mer frequency, TF over GST control)

**Q.** And the binding signal (ERF)?
**A.** 1.43 fold enrichment (6-mer frequency, TF over GST control)

**Q.** What about the binding signal (ETV3L) of the same sequence?
**A.** 1.39 fold enrichment (6-mer frequency, TF over GST control)

**Q.** And the binding signal (ETS2)?
**A.** 1.42 fold enrichment (6-mer frequency, TF over GST control)

**Q.** And the binding signal (SPDEF)?
**A.** 1.36 fold enrichment (6-mer frequency, TF over GST control)

**Q.** And the binding signal (ETV7)?
**A.** 1.37 fold enrichment (6-mer frequency, TF over GST control)

**Q.** What about the binding signal (ELF5) of the same sequence?
**A.** 1.36 fold enrichment (6-mer frequency, TF over GST control)

**Q.** And the binding signal (ETV3)?
**A.** 1.45 fold enrichment (6-mer frequency, TF over GST control)

**Q.** And the binding signal (ETV6)?
**A.** 1.3 fold enrichment (6-mer frequency, TF over GST control)

Source: publication PMC7862700, “An all-to-all approach to the identification of sequence-specific readers for epigenetic DNA modifications on cytosine”
